GPR151 ag: human GPR151 activation. Q8TDV0. PathHunter beta-arrestin GPR151 cells, luminescence. activation, % at 11.2 µM. hit rate 1% among 650,000. AID 1508602; in the data active = activation above about 4.9%;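 note: 0% = median of compound wells and 100% = cells with positive control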
Target sequence (Q8TDV0 whole entry, looked up): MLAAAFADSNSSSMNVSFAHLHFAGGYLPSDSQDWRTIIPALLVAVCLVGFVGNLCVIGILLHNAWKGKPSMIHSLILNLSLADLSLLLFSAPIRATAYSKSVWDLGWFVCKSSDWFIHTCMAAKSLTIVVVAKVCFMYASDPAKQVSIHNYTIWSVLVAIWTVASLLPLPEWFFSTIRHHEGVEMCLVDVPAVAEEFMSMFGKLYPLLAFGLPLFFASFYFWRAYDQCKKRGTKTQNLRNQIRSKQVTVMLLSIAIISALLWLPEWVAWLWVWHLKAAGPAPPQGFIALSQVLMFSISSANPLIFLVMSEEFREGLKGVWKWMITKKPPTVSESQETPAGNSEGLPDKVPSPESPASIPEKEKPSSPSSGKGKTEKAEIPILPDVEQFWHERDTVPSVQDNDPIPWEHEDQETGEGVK
MITF primary: human MITF inhibition, primary screen. O75030. AlphaScreen MITF homodimerization, bead proximity signal. AID 1259374. hit rate 0.91% among 650,000. inhibition, % at 2.6 µM; in the data active = inhibition above about 50%;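 note: 0% = vehicle wells with protein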
TEAD-YAP block: TEAD-YAP interaction inhibition; HEK-TIYL cells, TEAD-Gal4/YAP UAS-luciferase luminescence; inhibition, % at 9.12 µM; hit rate 1.4% among 640,000; AID 1259422; in the data active = inhibition above about 32%;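 note: 0% = median of test compound wells and 100% = reference inhibitor wells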
FBW7 act: human FBW7 E3 ligase activation, primary screen; AlphaScreen FBW7–phospho-cyclin E peptide binding, activator screen; normalized activity (activation), % at 26.1 µM; hit rate 0.13% among 650,000; AID 1259310; in the data active = normalized activity above about 1.9%;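 note: purified mutant Fbw7 with reduced substrate affinity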
* hit, by the source's call. Compounds with a hit are over-represented: about 3.4% of the library has one in this group of screens.

SMILES	GPR151 ag	MITF primary	TEAD-YAP block	FBW7 act
COC(=O)c1ccc2c(c1)C(=O)/C(=C/c1ccc(O)cc1)O2	2	0	52*	0
Cc1ccc(Oc2ccc(S(=O)(=O)N3CCOCC3)cc2C(N)=O)c(-n2nc3ccccc3n2)c1	0	0	41*	0
O=C(COc1ccc([N+](=O)[O-])cc1)Nc1cc(C(F)(F)F)ccc1N1CCOCC1	1	-14	-12	0
COc1ccccc1-c1c2cc(O)c(=O)cc-2oc2cc(O)c(O)cc12	-1	104*	8	0
COc1ccc(NC(=O)Cc2ccccc2[N+](=O)[O-])cc1Cl	2	-8	-32	0
Cc1ccc(C2CC(=O)C=C(O)C2)cc1 (configuration not stated)	-1	-3	-1	0
COc1cccc(NC(=O)c2cc(S(=O)(=O)N(C)Cc3ccccc3)ccc2F)c1	1	-13	-15	0
COc1cc(N2CCOCC2)ccc1Nc1cc(Nc2ccccc2NC(C)=O)c(C(F)(F)F)cn1	-1	-7	46*	0
Cc1cc(C)n2nc(C(=O)OCC(=O)N(C3CCCCC3)C3CCCCC3)nc2n1	-1	6	7	0
O=C(NC1CC1)c1ccc2cncc(-c3ccsc3)c2n1	-2	11	71*	0
CCOc1ccc2ccccc2c1/C=C1/C(=O)NC(=S)N(Cc2ccco2)C1=O	-1	77*	-18	-1
CN1C2CCC1/C(=C\c1ccco1)C(=O)/C2=C\c1ccco1	-1	54*	4	0
Cc1[nH]ncc1-c1ccc(NC(=O)C2COc3ccccc3C2)cc1 (configuration not stated)	3	-6	41*	0
Cc1ccnc(NC(c2ccsc2)c2ccc3cccnc3c2O)c1 (configuration not stated)	0	62*	89*	0
Cc1cccc(Cn2c(NCc3ccco3)nc3c2c(=O)n(C)c(=O)n3C)c1	0	13	46*	0
CCN(CC)c1ccc(/C=N/Nc2nn[nH]n2)c(O)c1	0	-12	-3	0
S=c1[nH]c(-c2ccccc2)cn1-c1ccccc1Cl	-2	24	10	0
c1cc(-n2cnc(N3CCOCC3)n2)ccc1Nc1ncc2ccc(-c3cn[nH]n3)cc2n1	-1	20	68*	0
COc1cc(C)ccc1OCCCN1CCCCCC1	2	9	0	0
O=C(Nc1ccccc1Br)C1CC(=O)N(c2cccc([N+](=O)[O-])c2)C1 (configuration not stated)	1	-12	-3	0
CCn1c2ccccc2c2cc(NC(=O)c3cc(OC)cc(OC)c3)ccc21	-1	13	52*	0
Cc1ccccc1Oc1nc2ccccn2c(=O)c1/C=C(\C#N)C(=O)NCc1ccccc1	0	-3	26	0
CCC(C)NC(=O)CSc1nc(NCCc2ccc(OC)c(OC)c2)c2ccccc2n1 (configuration not stated)	-1	-5	-2	0
Cc1nc(CC(=O)N2CCCC(CNC(=O)C3(c4ccc(Cl)cc4)CC3)C2)cs1 (configuration not stated)	0	-10	-11	0
CCOC(=O)c1c(NC(=O)/C=C\C(=O)O)sc2c1CCC(CC)C2 (configuration not stated)	-1	-8	43*	0
SMILES	GPR151 ag	MITF primary	TEAD-YAP block	FBW7 act
CC(C)[C@H](O)C(=O)N1CCN(c2ccc3[nH]ncc3c2)CC1	-1	24	0	0
CN1C(=O)/C(=C/c2cc(Cl)ccc2O)NC1=S	2	-7	62*	0
Cc1cc2c(cc1S(=O)(=O)NCCC1=CCCCC1)OCCN2C	-2	3	0	0
Cc1ccc(C(=O)c2sc3nc(C)ccc3c2N)c(C)c1	0	-7	37*	0
O=C(O)C1C(C(=O)Nc2ccc(Cl)cc2)C2C=CC1C21CC1 (configuration not stated)	-1	18	-13	1
COc1ccc(NC(=O)c2cnc(N3CCN(c4ccccn4)CC3)c3ccccc23)cc1Cl	-1	-3	19	0
CC(=O)c1cccc(-c2nc(NCCO)c3ncn(C(C)C)c3n2)c1	2	16	55*	0
C=CCN1C(=O)C(=O)c2cc(Br)ccc21	0	16	62*	0
COC(=O)c1ccccc1OC(=O)c1ccc2c(c1)C1C=CCC1C(C(=O)O)N2 (configuration not stated)	0	68*	7	0
COc1cc(Nc2nc(NCc3ccc4c(c3)OCO4)nc3c2ncn3Cc2ccc(C(F)(F)F)cc2)cc(OC)c1OC	-1	-3	-4	0
Fc1ccc(-c2cn3nc4c(nc3n2)CCCC4)cc1	-10	4	40*	0
Cc1cnc(Nc2ccc(C(F)(F)F)cc2)nc1NCc1cccc(C(F)(F)F)c1	-2	-22	11	0
Oc1c(C(Nc2nccs2)c2ccc(F)cc2)ccc2cccnc12 (configuration not stated)	-1	22	43*	-2
COc1ccc(Cl)cc1NS(=O)(=O)c1ccc(OC)c(OC)c1	1	13	-3	0
COc1c(NC(=O)Nc2ccccc2C)cc([N+](=O)[O-])c(OC)c1C	1	6	45*	0
CCCNc1nc(Nc2ccc3ncccc3c2)nc2c1ncn2-c1ccccc1	2	5	34*	0
COc1ccccc1/C=C/c1nn2c(Cn3cnc4ccccc43)nnc2s1	1	1	48*	0
O=C(NCCc1ccc(O)cc1)c1cccc(-c2ccc(N3CCOCC3)nc2)n1	-1	-2	46*	0
CCOc1ccc(C2C(C(=O)OC)=C(C)NC3=C2C(=O)CC(c2ccc(OC)c(OC)c2)C3)cc1OC (configuration not stated)	-1	-1	41*	0
COc1ccc(O)c(/C=N/NC(=O)CNc2cccc(C)c2)c1	0	-2	8	0
O=C(Cc1ccccc1)NC(c1ccccc1Cl)c1ccc2cccnc2c1O (configuration not stated)	1	16	84*	-2
C=CCNc1nc(-c2cccs2)nc2ccccc12	1	8	-4	0
CCn1c(O)c(C=Nc2ccccc2Cl)sc1=S	0	-3	32*	0
Cn1cccc1CN1CCN(C(=O)c2cccc(F)c2)CC1	3	27	10	0
C=C1CC[C@H](O)C/C1=C/C=C1\CCCC2(C)C1CCC2C(C)CCCC(C)C (some centres not stated)	1	11	-5	0
SMILES	GPR151 ag	MITF primary	TEAD-YAP block	FBW7 act
CC(C)(C)OC(=O)Nc1ccc(SCC(=O)O)cc1	1	-7	83*	0
COc1ccc2nc(NC(=O)c3ccccc3)sc2c1	-7	-22	43*	0
COCCn1c(C)cc(C(=O)CSc2nnc(C)s2)c1C	-6	-2	70*	0
Cc1ccc2c(c1)c(=O)c1ccccc1n2CC(=O)Oc1ccc(F)cc1	1	-14	0	0
COc1ccc(/C=N/NC(=O)C(=O)Nc2ccc(C)cc2)cc1	-1	-9	9	0
O=C(O)/C=C\C(=O)Nc1ccc(Cl)c(Cl)c1	0	19	1	0
CC(C)(C)c1ccc(C(=O)NCCOc2ccccc2F)cc1	-1	4	59*	1

Screens (PubChem)
